Screening data deposited in PubChem BioAssay by National Center for Advancing Translational Sciences (NCATS).
PLK1 PBD block – qHTS for Inhibitors of PLK1-PDB (polo-like kinase 1 - polo-box domain): Primary Screen; Serine/threonine-protein kinase PLK1 (Homo sapiens), P53350; Potency, µM, inactives show max response, negative = inhibition, hits mostly inhibitors; AID 720504, 2013; actives 2.8% (n = 360,000); Plk1 PBD binding of FITC phosphopeptide, fluorescence polarization; further: series mostly up to about 57 µM; nearly all actives have a fitted effect of over 65% in size
Target sequence (P53350 whole entry, looked up, the tested form may be a part): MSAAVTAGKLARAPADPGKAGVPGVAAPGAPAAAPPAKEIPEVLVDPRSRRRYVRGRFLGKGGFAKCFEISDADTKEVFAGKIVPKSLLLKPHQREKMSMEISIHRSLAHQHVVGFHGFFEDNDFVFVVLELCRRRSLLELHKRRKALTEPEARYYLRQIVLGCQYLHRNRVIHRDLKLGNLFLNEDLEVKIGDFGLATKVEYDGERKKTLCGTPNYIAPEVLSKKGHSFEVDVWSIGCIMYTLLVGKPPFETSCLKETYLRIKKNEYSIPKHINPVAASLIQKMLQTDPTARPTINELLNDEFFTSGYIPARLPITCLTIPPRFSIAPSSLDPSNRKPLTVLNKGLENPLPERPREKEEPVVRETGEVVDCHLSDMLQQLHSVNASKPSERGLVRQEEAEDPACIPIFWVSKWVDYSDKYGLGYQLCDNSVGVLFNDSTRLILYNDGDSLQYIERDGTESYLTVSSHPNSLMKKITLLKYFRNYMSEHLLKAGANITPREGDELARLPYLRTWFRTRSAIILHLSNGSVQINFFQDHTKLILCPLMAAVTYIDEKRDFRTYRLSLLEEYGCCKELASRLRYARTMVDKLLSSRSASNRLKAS
rTrxR1 inhibitor – qHTS Assay for Inhibitors of Mammalian Selenoprotein Thioredoxin Reductase 1 (TrxR1): qHTS. recombinant rTrxR1, NADPH fluorescence consumption, selenite substrate. Potency, µM (doses to about 114 µM), for inactives: at the top dose activity change, negative = inhibition, actives largely listed as inhibitors. AID 588453, 2011. actives 1% (n = 390,000). Thioredoxin reductase 1, cytoplasmic (Rattus norvegicus), O89049; further: nearly all actives have a fitted effect of over 65% in size
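Rat TrxR1 (90 nM in the dispensed reagent) was pre-reduced with 400 uM NADPH for 5 min at room temperature, then incubated with compound for 15 min. After 400 uM selenite was added, NADPH fluorescence (Ex 340/Em 450 nm) was followed for 8 min.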
Sfp PPTase inh – qHTS Assay for Inhibitors of Bacillus subtilis Sfp phosphopantetheinyl transferase (PPTase); 4'-phosphopantetheinyl transferase ffp (Bacillus subtilis), Q9F4F7; Biochemical Sfp PPTase activity, qHTS; Potency, µM, without a hit: largest response in the series, negative = inhibition, actives largely listed as inhibitors; actives 3.5% (n = 310,000);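 further: the enzyme is Sfp with the accession as filed and its product quenches rhodamine fluorescence; 0% = enzyme reaction without inhibitor and -100% = no enzyme wells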
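Step 1, compound plus 15 nM Sfp-PPTase, 15 min, room temperature. Step 2, add rhodamine-CoA (5 uM) and BHQ-2-YbbR (12.5 uM). Step 3, read 525/598 nm fluorescence at 0 and 30 min.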
TrxR1 substrate – qHTS Assay for Substrates of Mammalian Selenoprotein Thioredoxin Reductase 1 (TrxR1): qHTS | purified TrxR1 substrate turnover, NADPH consumption readout | Potency, µM (doses to about 114 µM), without a hit: at the top dose activity change, negative = substrate turnover | actives 0.01% (n = 390,000) | AID 588456, 2011; further: nearly all actives have a fitted effect of over 50% in size
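Rat TrxR1, dispensed at 90 nM, was prereduced with 400 uM NADPH (final) for 5 min at ~22 deg C, then incubated with compound 15 min before 400 uM selenite. A first-read NADPH fluorescence drop versus no-compound background flagged substrates.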
mIDH1 inhibitor – qHTS for Inhibitors of mutant isocitrate dehydrogenase 1 (IDH1): qHTS. Isocitrate dehydrogenase [NADP] cytoplasmic (Homo sapiens), O75874. Potency, µM (doses to about 76.6 µM), inactives show at the highest dose activity change, negative = inhibition, actives largely listed as inhibitors. actives 0.093% (n = 390,000). IDH1-R132H enzyme, NADPH consumption, diaphorase/resazurin fluorescence; further: nearly all actives have a fitted effect of over 65% in size
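IDH1-R132H (0.5 ug/mL dispensed) in pH 7.5 Tris buffer was preincubated 30 min with compound, then given a substrate mix of 0.016 mM NADPH and 2 mM alpha-KG for 80 min at room temperature; remaining NADPH was read by diaphorase/resazurin fluorescence.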
VDR inh – Inhibitors of the vitamin D receptor (VDR): qHTS; VDR-SRC2-3 peptide fluorescence polarization, 2 h; Potency, µM, for the others: max response, negative = inhibition, actives largely listed as inhibitors; actives 0.93% (n = 400,000); AID 504847, 2011
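Fluorescence polarization assay of small-molecule disruption of VDR binding to coregulator peptide SRC2-3. Compounds and controls pin-transferred, then read after 2 h incubation at ambient room temperature.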
Numbers without * were called inactive; ? = inconclusive; · = no result given; [ ] = remark or other dose. Only some compounds are listed: those with a hit (about 5.2% of all), similar ones and a draw of the others. The call rests on the fitted dose curve; in most records, active means well fitted curve in the direction sought with a large enough effect; inconclusive means small, poorly fitted or top-dose-only effect, or another doubt; inactive means no such curve, though single readings can be large; an effect the other way counts as inactive or inconclusive. Unless noted, on the % scale 0 is the no-effect control and ±100 the full control effect; potency means the concentration at half of the fitted maximal effect.

SMILES | PLK1 PBD block | rTrxR1 inhibitor | Sfp PPTase inh | TrxR1 substrate | mIDH1 inhibitor | VDR inh
Cc1nc(-c2ccc(Cl)cc2)sc1C1(C)CC(c2cccnc2)=NO1 (stereo not drawn) | -13% | 8% | 56µM* | 5% | 7% | -17%
COc1cnc(-c2ccccn2)nc1N(C)c1ccccc1 | -8% | -4% | 50µM* | -10% | -7% | -18%
Cc1cc2c(s1)c1cnn(CC(=O)N3CCOCC3)c(=O)c1n2C | · | 31% | · | 9% | · | -18%
Cc1cc(NC(=O)c2ccccc2F)ncc1NC(=O)c1cccs1 | 8.4µM* | 10% | 7% | 0% | 9% | -26%
CN(C)CCNC(=O)C(=O)NCC(c1cccnc1)N1CCN(c2ccccc2)CC1 (stereo not drawn) | · | 0% | · | -2% | 8% | 6%
COCCCNC(=O)C1CCC(Cn2c(=O)c3sccc3n(C)c2=O)CC1 (stereo not drawn) | · | 15%[57.1 µM] | · | 4%[57.1 µM] | 10% | -8%
Nc1ccc2cc3ccc(N)cc3nc2c1 | · | · | -24% | · | · | ?
CC(=O)c1sc2nc(C)c3c(c2c1N)CCCC3 | -13% | 3%[57.1 µM] | ? | 41% | 17% | 6%
Cc1ccc(C)c(N2CCN(S(=O)(=O)c3cc(-c4cc(C)no4)ccc3C)CC2)c1 | · | 9%[57.1 µM] | · | -5%[57.1 µM] | 2% | 10%
CC(C)CNC(=O)C1Nc2ccc(OC(F)(F)F)cc2C2C=CCC12 (stereo not drawn) | 0% | ? | · | -6% | -27% | ?
CCCc1cc(=O)oc2c3c(cc(OCC(=O)NCc4ccccn4)c12)OC(C)(C)CC3 | 1% | ? | -4% | 250% | -17% | -29%
O=c1[nH]c(-c2cccnc2)nc2ccccc12 | -1% | 5% | 10% | 3% | -3% | -14%
O=C1/C(=C/c2ccccn2)SC(=S)N1Nc1ncc(C(F)(F)F)cc1Cl | ? | ? | · | -18% | -3% | 28µM*
Cc1occc1-c1nnc(SCCCC(=O)c2ccc(F)cc2)n1C | -10% | -18% | 50µM* | -10% | 3% | -8%
COc1ccc(S(=O)(=O)N2CCC(C(=O)NCCC(=O)Nc3cccc(Cl)c3)CC2)cc1 | 6.7µM* | -3% | 13% | -8% | -1% | 28µM*
O=C1N/C(=N\S(=O)(=O)c2ccccc2)S/C1=C\c1cc([N+](=O)[O-])ccc1O | 27% | -14% | 13% | -20% | 0% | ?
COc1cc(/C=C2/C(=N)N3N=C(C(C)C)SC3=NC2=O)ccc1OS(=O)(=O)c1ccccc1 | 38µM* | -16% | -7% | -11% | 14% | 56µM*
O=c1c(-c2ccnn2-c2ccc(F)cc2)cnc2n1CCS2 | -5% | -17% | 1% | -13% | -1% | -1%
CCOc1ccc(/C=N/O)cc1 | -1% | 6%[57.1 µM] | 21% | 5%[57.1 µM] | 0% | -12%
CCOc1cc(N2C(=O)CC3CS(=O)(=O)CC32)c(OCC)cc1NC(=O)c1ccccc1 (stereo not drawn) | 3µM* | -5% | -8% | 10%[57.1 µM] | 10% | ?
COc1ccc(CNC(=O)COC(=O)/C=C/c2ccco2)cc1 | ? | 28µM* | ? | -4% | -14% | 5%
Cc1ccccc1NC(=O)N1CCC(CN2CCCC2)CC1 | · | -7% | · | 3% | -4% | 8%
COc1ccc(NC(=S)N2CCN(c3ncccn3)CC2)c(OC)c1 | ? | 21% | 50µM* | 7% | 8% | -1%
CCCS(=O)(=O)c1c(S(=O)(=O)CCC)c2c3ccccc3ccn2c1C(=O)OC | -7% | -3% | 5% | 25% | 4% | 7%
COc1ccc(Br)cc1CNc1ccc2[nH]c(=O)[nH]c2c1 | -5% | -26% | -9% | -3% | 8% | 16%
SMILES | PLK1 PBD block | rTrxR1 inhibitor | Sfp PPTase inh | TrxR1 substrate | mIDH1 inhibitor | VDR inh
CCCCN(C)c1c(C)nc2ccc(C(=O)NCCCn3ccnc3)cn12 | -1% | · | · | · | · | ·
CCOC(=O)C1=C(C)N(c2ccccc2)C(=O)/C1=C\c1cccs1 | 0% | -24% | 15% | -17% | -6% | -18%
O=c1c(-c2ccc(F)cc2)nc2cnc(Nc3ccccc3)nc2n1C[C@H]1CCCO1 | · | · | 2% | · | · | 1%
COc1ccc(C2CC(=O)Oc3ccc(OC)cc32)cc1 (stereo not drawn) | -7% | -9% | · | -8% | -8% | -11%
COc1ccc(CCn2c3c(c(=O)[nH]c2=S)CN(Cc2ccccc2)CN3)cc1OC | · | ? | · | -7% | · | 89µM*
O=C(CN1CCN(Cc2ccccc2Cl)C1=O)NCCc1ccc(Cl)cc1 | · | 7% | · | 2% | -6% | -14%
CCOC(=O)C1=C(CN2CCN(c3cccc(OC)c3)CC2)NC(=O)NC1c1ccc(OC)cc1 (stereo not drawn) | · | 9% | · | -1% | -16% | -2%
CN1N=C(C(=O)N2CCc3c([nH]c4ccccc34)C2c2ccccc2Cl)CCC1=O (stereo not drawn) | 27µM* | 15%[57.1 µM] | 7% | -1% | -1% | -4%
CCC(C)(C)c1ccc(OCCCC[n+]2ccc(C)cc2)c(C(C)(C)CC)c1 | ? | -4% | 40µM* | -11% | -1% | -9%
CCOc1cc(-c2sc(Nc3ccccc3)n[n+]2-c2ccc(F)cc2)ccc1OC | 24µM* | -10% | 3% | -8% | -6% | 1%
O=C(CCl)Nc1ccc(-c2ccccc2)cc1 | -16% | 11µM* | 19% | 0% | 9% | -8%
COc1ccccc1OCCC(=O)Nc1ccc2c(c1)OCO2 | -8% | 11% | · | 0% | -5% | 5%
CC(C)C[C@H]1CN([C@@H](Cc2ccccc2)CN2CCC[C@@H]2CN2C(=O)C(=O)NC[C@@H]2Cc2ccc(O)cc2)C(=O)C(=O)N1CC1CCCCCC1 | 0% | · | · | · | · | ·
Nc1ccc2nc3c(=O)n(CCc4ccccc4)c(=O)[nH]c3nc2c1 | 4.2µM* | 10%[57.1 µM] | -18% | 0%[57.1 µM] | 13% | -3%
Cc1cc(-n2nc3ccc(Cl)cc3n2)c(O)c(C(C)(C)C)c1 | · | · | -7% | · | · | -3%
COc1ccccc1C(=O)N/C(=C/c1ccc(Br)cc1)C(=O)N1CCCC1 | 27µM* | 5%[57.1 µM] | -11% | -9%[57.1 µM] | 5% | 7%
O=C(CN(CCc1ccccc1)C(=O)Cn1nnc(-c2cccs2)n1)NCc1ccco1 | -5% | 50µM* | -8% | -9% | 0% | -1%
CC[C@H](C)C(=O)O[C@@H]1C[C@H](C)C=C2C=C[C@H](C)[C@@H](CC[C@H]3C[C@@H](O)CC(=O)O3)[C@H]21 | · | · | 12% | · | · | -1%
CC[C@H]1OC(=O)[C@H](C)[C@@H](O[C@H]2C[C@@](C)(OC)[C@@H](O)[C@H](C)O2)[C@H](C)[C@@H](O[C@@H]2O[C@H](C)C[C@H](N(C)C)[C@H]2O)[C@](C)(O)C[C@@H](C)C(=O)[C@H](C)[C@@H](O)[C@]1(C)O | 21µM* | 33% | 6% | 2% | 8% | -2%
